# Reference: PubChem BioAssay
# Several values for one entry are separate records, joined by “and”; a condition that tells them apart may be missing. Equal entries are not always repeated. For part of these data: Measured potencies and affinities stand elsewhere. Activity calls are given as the source filed them. Unless noted, the rule behind the calls is not given here.
# Columns and labels:
# [1] = galactose survival enhancers in mitochondrial complex I cybrids – cell-based, galactose medium, ATP luminescence, primary screen (AID 1645843;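 active = z-score of at least 1.8 in each of two replicates, scored against plate mean and spread of sample wells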;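 note: positive z means more ATP and so rescue of galactose-driven cybrid death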); conditions: complex I mutant cybrid cells, 72 h, stronger effect = higher value
# [2] = P. berghei load reduction in hepatocytes – cell-based, HepG2, luciferase luminescence, HepG2 viability, primary screen (AID 624349; in the data active = parasite load remaining mostly below about 12%, no sharp cut-off; inactive = mostly above about 10%;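 note: 100% = mean of DMSO negative control wells on the same plate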); conditions: P. berghei liver stage in HepG2, luciferase luminescence, concentration not given here; parasite load remaining: stronger effect = lower value; viability: measured here: HepG2 viability without parasites
# [3] = test system: Hepatitis C virus NS3 helicase; assay: blockers of NS3h binding to ssDNA – biochemical, fluorescence polarization, LOPAC1280 library, primary screen (AID 687035; in the data active = inhibition above about 37%); conditions: Purified HCV NS3 helicase, Cy5-dT15 ssDNA binding fluorescence polarization; stronger effect = higher value; concentration not given here
# [4] = compounds altering Cy5-DNA-NS3h complex signal – biochemical, LOPAC1280, artefact control for HCV NS3 helicase inhibitor project (AID 687037); conditions: Cy5-DNA-NS3h complex fluorescence interference counterscreen
# [5] = blockers of cellular phospholipid synthesis – cell-based, LOPAC library, screen 4, primary screen (AID 1347384); conditions: animal cells, phospholipid biosynthesis inhibition screen; at 10 µM
# [6] = growth inhibition, single agents and combos, LFS_MB_1R, cell-based, cisplatin or BGB combos, synergistic combos for chromothripsis tumors (AID 1671452; in the data active = inhibition above about 80%;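 note: cells exposed for 96 hours before readout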); conditions: LFS_MB_1R medulloblastoma cells, stronger effect = higher value
# [7] = growth inhibition, single agents and combos, CRL2098, cell-based, BGB or cisplatin IC20 combos, synergistic combos for chromothripsis tumors (AID 1671454; in the data active = inhibition above about 80%;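 note: cells exposed for 96 h before readout; 0% = vehicle DMSO and 100% = killing by high DMSO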); conditions: CRL2098 osteosarcoma cells, drug combinations, stronger effect = higher value
# [8] = growth inhibition, single agents and combos, HD-MB03, cell-based, BGB or cisplatin IC20 combos, synergistic combos for chromothripsis tumors (AID 1671455; in the data active = inhibition above about 83%;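 note: 0% = vehicle DMSO and 100% = high DMSO as cytotoxic control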); conditions: HD-MB03 medulloblastoma cells, stronger effect = higher value
# [9] = growth inhibition, single agents and combos, UWB1.289, cell-based, BGB or cisplatin combos, synergistic combos for chromothripsis tumors (AID 1671456; in the data active = inhibition above about 80%;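 note: cells exposed to compound for four days; 0% = vehicle DMSO and 100% = killing by high DMSO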); conditions: UWB1.289 ovarian carcinoma cells, stronger effect = higher value
# [10] = growth inhibition, single agents and combos, LFS_MB_2R, cell-based, cisplatin combos, synergistic combos for chromothripsis tumors (AID 1671457; in the data active = inhibition above about 80%;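 note: cells exposed to compound for four days before readout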); conditions: LFS_MB_2R medulloblastoma cells, stronger effect = higher value
# [11] = UWB1.289_BRCA1 ovarian cancer growth, cell-based, BGB or cisplatin combinations (AID 1671459; in the data active = inhibition above about 80%); conditions: UWB1.289 BRCA1 ovarian carcinoma, drug combinations, stronger effect = higher value
# [12] = drug combination toxicity in non-malignant astrocytes – cell-based, BGB or cisplatin IC20 combos, cytotoxicity control for chromothriptic childhood tumor combination screen (AID 1671460; in the data active = inhibition above about 80%;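 note: cells exposed to compounds for 96 hours before viability readout; 0% = vehicle and 100% = killing control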); conditions: Human astrocytes, viability inhibition, drug combinations, at 0.5 µM, stronger effect = higher value
# [13] = compounds altering circadian rhythm period length – cell-based, LOPAC library, luminescence reporter (AID 2774); conditions: circadian reporter cells, at 7 µM, actives lie on both sides;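 note: values are relative to mean of DMSO wells on each plate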
# [14] = liver-stage malaria parasite load reduction – cell-based, known kinase inhibitor set, luminescence, hepatoma host viability (AID 624392); conditions: Plasmodium liver stage in hepatoma cells, luciferase luminescence, concentration not given here; liver cell % of control: measured here: host liver cell viability; parasite % of control: stronger effect = lower value;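 note: infected cells incubated roughly two days before readout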
# [15] = target: NAD(+) hydrolase SARM1 (Homo sapiens) (UniProt Q6SZW1); assay: blocking NAD cleavage by SARM1 SAM-TIR – cell lysate, NAD-Glo luminescence (AID 1508614;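 active = compound whose remaining NAD level is above about 45 nM, limit read from the data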;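 note: higher remaining NAD means stronger inhibition of SARM1 NADase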); conditions: SAM-TIR HEK293T lysate NADase, at 1 µM, stronger effect = higher value
# [16] = target: Mitogen-activated protein kinase 7 (Homo sapiens) (UniProt Q13164); assay: Gal4-ERK5 driven luciferase induction – cell-based, HTS, primary screen (AID 1508626;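 active = luciferase signal above three times the same-plate solvent-only control wells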;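 note: luciferase driven by Gal4-ERK5 fusion binding five Gal4 sites before minimal TATA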); conditions: HeLa Gal4-ERK5 transactivation, 18 h, at 5 µM, stronger effect = higher value
# [17] = blockers of polyQ-driven CASP3 activation – cell-based (AID 1583); conditions: polyglutamine-induced caspase-3 activation, cell assay; stronger effect = higher value;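 tested at 10 µM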
# [18] = yeast 75Q aggregation reduction – 75Q-TubU reporter (AID 1593); conditions: Yeast 75Q polyglutamine aggregation reporter
# [19] = restoration of touch response, mutant HTT neurons – whole organism, C. elegans mechanosensory neurons, N-terminal huntingtin (AID 1599); conditions: C. elegans polyQ-huntingtin mechanosensory neurons, stronger effect = higher value
# [20] = measured here: combination with BGB IC40, at 0.05 µM
# [21] = measured here: combination with cisplatin, at 0.5 µM
# [22] = measured here: combination with cisplatin, at 5 µM
# [23] = measured here: combination with BGB at IC20, at 0.5 µM
# [24] = measured here: combination with cisplatin at IC20, at 0.5 µM
# [25] = measured here: combo with BGB at IC20, at 0.5 µM
# [26] = measured here: combo with cisplatin at IC20, at 0.5 µM
# [27] = measured here: inhibition with BGB combination, at 0.05 µM
# [28] = measured here: inhibition with cisplatin combination, at 0.05 µM
# [29] = BGB combination, concentration series, at 5 µM
# [30] = cisplatin combination, concentration series, at 5 µM
# [31] = measured here: combo with BGB IC20
# [32] = measured here: combo with cisplatin IC20
# NAD(+) hydrolase SARM1 (Homo sapiens), sequence (Q6SZW1 whole entry, looked up, the tested form may be a part): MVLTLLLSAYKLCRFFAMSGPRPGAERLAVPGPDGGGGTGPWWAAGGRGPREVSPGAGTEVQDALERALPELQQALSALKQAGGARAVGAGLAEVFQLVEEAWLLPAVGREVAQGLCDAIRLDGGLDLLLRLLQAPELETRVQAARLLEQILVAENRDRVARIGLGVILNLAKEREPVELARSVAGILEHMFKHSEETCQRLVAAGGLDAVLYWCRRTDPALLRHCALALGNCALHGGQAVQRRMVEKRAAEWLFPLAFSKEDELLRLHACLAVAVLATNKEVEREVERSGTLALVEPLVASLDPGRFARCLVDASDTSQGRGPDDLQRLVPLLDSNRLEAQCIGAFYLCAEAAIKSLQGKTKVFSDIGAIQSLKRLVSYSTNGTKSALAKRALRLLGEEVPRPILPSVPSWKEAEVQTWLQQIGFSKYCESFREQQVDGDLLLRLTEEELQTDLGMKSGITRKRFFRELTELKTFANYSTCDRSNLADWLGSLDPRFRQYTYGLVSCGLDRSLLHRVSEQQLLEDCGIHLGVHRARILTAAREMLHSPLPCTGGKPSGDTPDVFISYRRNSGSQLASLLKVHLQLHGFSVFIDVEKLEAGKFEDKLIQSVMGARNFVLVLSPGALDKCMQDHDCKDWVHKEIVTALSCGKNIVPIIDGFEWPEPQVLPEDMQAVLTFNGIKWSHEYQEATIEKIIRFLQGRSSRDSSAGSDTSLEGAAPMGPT
# Mitogen-activated protein kinase 7 (Homo sapiens), sequence (Q13164 whole entry, looked up, the tested form may be a part): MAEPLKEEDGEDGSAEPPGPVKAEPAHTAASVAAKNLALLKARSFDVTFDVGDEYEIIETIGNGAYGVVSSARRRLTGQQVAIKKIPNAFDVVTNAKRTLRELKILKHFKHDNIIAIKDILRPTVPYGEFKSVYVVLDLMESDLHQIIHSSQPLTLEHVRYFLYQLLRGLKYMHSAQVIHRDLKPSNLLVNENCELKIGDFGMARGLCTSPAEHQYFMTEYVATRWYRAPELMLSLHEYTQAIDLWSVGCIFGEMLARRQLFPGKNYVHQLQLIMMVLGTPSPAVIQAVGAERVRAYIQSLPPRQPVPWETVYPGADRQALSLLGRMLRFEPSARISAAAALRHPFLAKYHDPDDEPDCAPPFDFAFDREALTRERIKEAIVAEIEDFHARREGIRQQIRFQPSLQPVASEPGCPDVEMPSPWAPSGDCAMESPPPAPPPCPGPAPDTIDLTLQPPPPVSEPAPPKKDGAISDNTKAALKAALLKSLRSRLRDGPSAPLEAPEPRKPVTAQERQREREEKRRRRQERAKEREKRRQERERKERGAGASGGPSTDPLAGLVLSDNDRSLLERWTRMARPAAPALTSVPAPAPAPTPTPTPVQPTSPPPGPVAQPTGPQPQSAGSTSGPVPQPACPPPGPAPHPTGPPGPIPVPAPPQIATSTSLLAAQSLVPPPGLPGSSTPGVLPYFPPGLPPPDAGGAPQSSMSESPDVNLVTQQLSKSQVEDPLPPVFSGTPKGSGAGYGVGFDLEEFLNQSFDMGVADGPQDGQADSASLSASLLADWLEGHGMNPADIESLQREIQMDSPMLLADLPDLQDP
smiles,measurement,setting,value
COc1ccc(-c2c(-c3ccc(O)cc3O)n[nH]c2C)cc1,z-score,[1],-1.81 (inactive)
N#Cc1c(C2CCNCC2)cc(-c2c(O)cccc2OCC2CC2)nc1N,parasite load remaining,[2],29.7% (inactive)
same,viability,[2],88.8%
O=C(Nc1nc2ccccc2n1CCN1CCOCC1)c1cccc([N+](=O)[O-])c1,parasite load remaining,[2],33.2% (inactive)
same,viability,[2],151%
same,inhibition,[3],-2% (inactive)
same,fluorescence ratio (interference),[4],1.1 (inactive)
same,outcome,[5],inactive
same,z-score,[1],1.46 (inactive)
Cc1cn([C@@H]2O[C@H](CO)[C@@H](O)[C@@H]2F)c(=O)[nH]c1=O,inhibition,[6]; at 0.5 µM,-24% (inactive)
same,inhibition,[6]; [20],-37.2%
same,inhibition,[6]; [21],-20.9%
same,inhibition,[6]; [22],-19%
same,inhibition,[7]; at 0.5 µM,-20.9% (inactive)
same,inhibition,[7]; [23],-6.05%
same,inhibition,[7]; [24],-15.6%
same,inhibition,[8]; at 0.5 µM,-11.4% (inactive)
same,inhibition,[8]; [25],-16%
same,inhibition,[8]; [26],-8.28%
same,inhibition,[9]; at 0.5 µM,-3.54% (inactive)
same,inhibition,[9]; [27],-7.92%
same,inhibition,[9]; [28],2.99%
same,inhibition,[10]; at 0.5 µM,-27.6% (inactive)
same,inhibition,[10]; [21],-30.2%
same,inhibition,[10]; [22],-44.4%
same,inhibition,[11]; [29],-5.53%
same,inhibition,[11]; at 0.5 µM,-5.97% (inactive)
same,inhibition,[11]; [30],11.6%
same,inhibition,[12],10.9% (inactive)
same,inhibition,[12]; [31],14.5%
same,inhibition,[12]; [32],15.4%
O=c1[nH]c(=O)n([C@H]2C[C@H](O)[C@@H](CO)O2)cc1/C=C/Br,period change,[13],-0.01 h (inactive)
same,inhibition,[3],-1% (inactive)
same,fluorescence ratio (interference),[4],1 (inactive)
C=CC(=O)Nc1cccc(Nc2nc(NC3CCC(N(C)C)CC3)nc3c2ncn3C(C)C)c1 (configuration not stated),liver cell % of control,[14],43.6%
same,parasite % of control,[14],15.4% (inactive)
Nc1nc(N)c(N=O)c(OCC2CCCCC2)n1,inhibition,[3],-2% (inactive)
same,fluorescence ratio (interference),[4],0.9 (inactive)
same,outcome,[5],inactive
same,z-score,[1],1.21 (inactive)
COc1ccc(C(=O)CC2(O)C(=O)Nc3c(Cl)ccc(Cl)c32)cc1 (configuration not stated),inhibition,[6]; at 0.5 µM,2.98% (inactive)
same,inhibition,[6]; [20],-32.3%
same,inhibition,[6]; [21],23.2%
same,inhibition,[6]; [22],27.4%
same,inhibition,[7]; at 0.5 µM,-4.98% (inactive)
same,inhibition,[7]; [23],4.02%
same,inhibition,[7]; [24],-4.5%
same,inhibition,[8]; at 0.5 µM,57.3% (inactive)
same,inhibition,[8]; [25],58.6%
same,inhibition,[8]; [26],55.7%
same,inhibition,[9]; at 0.5 µM,11.3% (inactive)
same,inhibition,[9]; [27],-8.43%
same,inhibition,[9]; [28],-6.45%
same,inhibition,[10]; at 0.5 µM,-4.47% (inactive)
same,inhibition,[10]; [21],-11.7%
same,inhibition,[10]; [22],-26.3%
same,inhibition,[11]; [29],47.8%
same,inhibition,[11]; at 0.5 µM,14.6% (inactive)
same,inhibition,[11]; [30],51.1%
same,inhibition,[12],9.33% (inactive)
same,inhibition,[12]; [31],10.9%
same,inhibition,[12]; [32],2.7%
NC[C@@H]1O[C@H](O[C@H]2[C@@H](O)[C@H](O[C@@H]3[C@@H](O)[C@H](N)C[C@H](N)[C@H]3O[C@H]3O[C@H](CN)[C@@H](O)[C@H](O)[C@H]3N)O[C@@H]2CO)[C@H](N)[C@@H](O)[C@@H]1O,parasite load remaining,[2],49.2% (inactive) and 45.9% (inactive)
same,viability,[2],48% and 104%
same,remaining NAD,[15],10 nM (inactive)
same,luciferase signal,[16],28 AU (inactive)
same,z-score,[1],0.135 (inactive)
COc1ccc2c(c1OC)C(=O)OC2[C@H]1c2c(cc3c(c2OC)OCO3)CCN1C (some centres not stated),inhibition,[17],-3.24%
same,score,[18],1.28
same,rescue above control,[19],-2.5
Cc1ccc(S(=O)(=O)N[C@@H](Cc2ccccc2)C(=O)CCl)cc1,period change,[13],-0.14 h (inactive)
same,inhibition,[3],-4% (inactive)
same,fluorescence ratio (interference),[4],1 (inactive)
same,outcome,[5],inactive
same,z-score,[1],-1.34 (inactive)
O=C1NC(=O)/C(=C/c2ccc(-c3ccc(F)cc3O)o2)S1,parasite load remaining,[2],10.7% (active)
same,viability,[2],62.9%
same,inhibition,[3],0% (inactive)
same,fluorescence ratio (interference),[4],1 (inactive)
same,outcome,[5],inactive
same,z-score,[1],1.31 (inactive)
CO/N=C(/C(=O)N[C@@H]1C(=O)N2C(C(=O)O)=C(CSC(=O)c3ccco3)CS[C@H]12)c1csc(N)n1,remaining NAD,[15],10 nM (inactive)
C[C@H](Cc1ccc(O)c(O)c1)[C@@H](C)Cc1ccc(O)c(O)c1,period change,[13],0.005 h (inactive)
same,inhibition,[3],-2% (inactive)
same,fluorescence ratio (interference),[4],1 (inactive)
same,outcome,[5],inactive
same,z-score,[1],-1.22 (inactive)
